The results in this text go back to PubChem BioAssay (EPA / NIEHS).

The AC50 is the midpoint of the concentration-response curve, whichever way the signal moves.

Active and inactive are the calls of the source. How the source made its calls: active means hit-call score of the fitted dose curve at least 0.9, where 1 is the maximum; inactive means score below 0.9.

Read-out in this assay: CYP4A11 (gene 1579)
Nature of the assay: LTEA_HepaRG_CYP4A11: Life Technologies and Expression Analysis (LTEA) Assay for CYP4A11 using HepaRG (AID 2283486). The following applies: mRNA level, 48 h; actives raise or lower the signal. As for the experimental part:
LTEA_HepaRG is a cell based, multiplexed-readout assay that uses HepaRG, a human liver cell line, with measurements taken at 48 hours after chemical dosing on a 96-well plate.LTEA_HepaRG_CYP4A11 is one of 102 assay component(s) measured in the LTEA HepaRG cell culture assay. It is a marker of NR mediated metabolism.Data from the assay component LTEA_HepaRG_CYP4A11 was analyzed into 1 endpoint. This assay endpoint, LTEA_HepaRG_CYP4A11, was analyzed with bidirectional fitting relative to DMSO as the negative control and baseline of activity. Using a type of inducible reporter, measures of mRNA induction for gain or loss-of-signal activity can be used to understand regulation of transcription factor activity. To generalize the intended target to other relatable targets, this assay endpoint is annotated to the cyp intended target family, where the subfamily is xenobiotic metabolism.
A total of 1060 chemcials from the ToxCast library were tested in eight-point concentration-response experiments. Cell culture and cytotoxicity assays were conducted at Thermo Fisher Scientific's Custom Services facility (Madison, WI). A single lot of human HepaRG cells (Thermo Fisher Scientific, Frederick, MD) was used for the cell culture experiments. 96-well format collagen type I coated plates of human HepaRG cells were prepared using established methods. Briefly, cryopreserved HepaRG cells were thawed, plated at a density of approximately 100,000 cells/well in HepaRG Thaw, Plate, and General Purpose media (HPRG770, Thermo Fisher Scientific), and incubated for 48 hours. 0.5% DMSO was selected as vehicle control to balance the requisite need of DMSO in HepaRG cultures to maintain differentiation (for example, baseline metabolism, proportions of hepatocytes vs. cholangiocytes), while enabling further hepatic receptor pathway activation (for example, PXR and CAR) in response to chemical exposure. 48 hours after plating, the culture medium was replaced with HepaRG Serum-Free Incudtion Media. Cells were exposed to each test chemical in duplicate and maintained in CO2 incubators for another 48 hours. Chemical plates were thawed to room temperature and 200x concentrations of treatment groups were prepared. 8-point conentration-reponse curves were made with the highest exposure at 100 uM, followed by half-log dilutions, all in 0.5% DMSO. Each test plate contained variouse controls, induction positive controls (1mM phenobarbital), cytotoxicity positive controls ([…] aflatoxin B1), vehicle controls (0.5% DMSO), and total lysis controls (0.5% DMSO). Cell morphology images were taken using an Essen IncuCyte FLR automated microscope, with six 96-well plates imaged in about 24 minutes. Images were captured and exported and JPEG files. Spent culture media was transfered to black-well plates for the LDH assay, and remaining media was sorted at -80 C for later use. Cells were treated with RLT buffer and frozen until shipped for gene expression analysis. Total RNA was isolated from the cell suspension in 75 uL of Buffer RLT (Qiagen, Germantown, MD 20874) by Quintiles/Expression Analysis (Durham, NC) using a custom isolation procedure. Total RNA from each plate well was transferred to a preamplification plate. Fluidigm's 96.96 Dynamic ArrayTM (Fluidigm, Amsterdam, the Netherlands) technology was used for gene expression analyses by quantitative reverse transcription polymerase chain reaction (qRT-PCR, performed by Quintiles/Expression Analysis, Durham, NC)89. Standard TaqManTM Assays (Applied Biosystems/ThermoFisher Scientific, Foster City, CA) were used to assess the expression of 93 genes selected based on their selectivity and sensitivity to important hepatic receptors known to be modulated by environmental chemicals; importance in human hepatocyte functionality; and hepatotoxicity. […]
As to `CCN(CC)CCOc1ccc(C(=C(Cl)c2ccccc2)c2ccccc2)cc1`, the AC50 is 19.3 µM (active). As to `COc1ccc(OC(F)(F)F)cc1CN[C@H]1CCCN[C@H]1c1ccccc1`, the AC50 is 9.12 µM (active). For `CCCCC(CC)COP(=O)(OCC(CC)CCCC)OCC(CC)CCCC` (stereo not given), the result was inactive. With `CC(=O)CC(c1ccccc1)c1c(O)c2ccccc2oc1=O` (stereo not given), the compound was called inactive.

Regarding `CCCCCCCCCCCCCCOS(=O)(=O)O`, the AC50 is 4.9 µM (active). For the compound `Cc1cn([C@H]2C=C[C@@H](CO)O2)c(=O)[nH]c1=O`, the compound was classed as inactive. Turning to `CSc1ccc(Oc2ccc(S(N)(=O)=O)cc2CN(C)C)cc1C`, the concentration at half-maximal activity (AC50) was 77.5 µM (active).

With `O=C1NC(=O)C(c2ccccc2)(c2ccccc2)N1`, the AC50 was 12.1 µM (active). Turning to `CC(C)(C)c1ccccc1`, the result was inactive. As for `O=C(NS(=O)(=O)/C=C/c1cccs1)c1ccc(F)cc1Br`, the concentration at half-maximal activity (AC50) is 14.1 µM (active). For the compound `CCCCc1nc2cccnc2n1Cc1ccc(-c2ccccc2-c2nnn[nH]2)cc1`, the outcome was inactive. The same measure, in the same setting: under `NC1CCCCC1` stands “inactive”. As to `COC(=O)[C@H]1[C@H]2C[C@@H]3c4[nH]c5cc(OC)ccc5c4CCN3C[C@H]2C[C@@H](OC(=O)c2cc(OC)c(OC)c(OC)c2)[C@@H]1OC`, the AC50 is 48.8 µM (active). Regarding `O=C1c2c(O)cccc2Cc2cccc(O)c21`, the outcome was inactive. On to `NC=O`, for which the outcome was inactive.

For the compound `CN(C)C(=O)NC1(c2ccccc2)CCN(CCC[C@]2(c3ccc(Cl)c(Cl)c3)CCCN(C(=O)c3ccccc3)C2)CC1`, the AC50 is 23.6 µM (active). Consider `CC(C)(O)c1ccc(CNC(=O)c2cccnc2Oc2ccc(F)cc2)cc1`, for which the AC50 was 10.2 µM (active). Take `CC(C)c1cccc(C(C)C)c1NC(=O)NS(=O)(=O)c1cc(C(C)(C)O)co1`: the AC50 was 29.5 µM (active). `CCCCC(CC)COC(=O)CCCCCCCC(=O)OCC(CC)CCCC` (stereo not given): the result was inactive. Consider `CC(=O)OCC(COC(C)=O)OC(C)=O`, for which the result was inactive.

In the case of `Cc1cc(SC2=C(O)C[C@@](CCc3ccc(N)cc3)(C(C)C)OC2=O)c(C(C)(C)C)cc1CO`, the AC50 was 2.25 µM (active).

With `COC(=O)CCCC(=O)OC`, the compound was classed as inactive. Still for that read-out and setting: to `O=C1CCCCC1` belongs “inactive”; to `O=C(O)c1cccnc1`, “inactive”. Same read-out and setting: under `CC(=O)O` stands “inactive”; under `O=C(O)c1[nH]n(-c2ccc(S(=O)(=O)O)cc2)c(=O)c1N=Nc1ccc(S(=O)(=O)O)cc1`, “inactive”; under `CC(N)=O`, “inactive”. For `O=C(N[C@@H](c1ccccc1)[C@@H]1CCCCN1)c1cccc(C(F)(F)F)c1Cl`, the concentration at half-maximal activity (AC50) was 24.2 µM (active). For the compound `CCCCC(CC)CO` (stereo not given), the result was inactive. Regarding `Cc1ccc(C(C)(C)C)c(O)c1`, the compound was called inactive. Same read-out and setting: under `CN(C)CCCN(C)CCCN(C)C` stands “inactive”; under `CC(C)COC(=O)CCCCC(=O)OCC(C)C`, “inactive”.

With `O=NO`, the call was inactive.

For the compound `Cc1ccc(-c2cc(C(F)(F)F)nn2-c2ccc(S(N)(=O)=O)cc2)cc1`, the AC50 is 6 µM (active). With `C/C=C/C=C/C(=O)O`, the result was inactive.

For `CC(C)OC(=O)C(C)(C)Oc1ccc(C(=O)c2ccc(Cl)cc2)cc1`, the AC50 was 3.85 µM (active). With `Oc1ccc(O)cc1`, the result was inactive. Consider `CCCCCCCCCC[N+](C)(C)[O-]`, for which the call was inactive. Regarding `Cc1c(C)c2c(c(C)c1O)CCC(C)(COc1ccc(CC3SC(=O)NC3=O)cc1)O2` (stereo not given), the AC50 was 27.5 µM (active).

`C=CCCCCCCCCCCCC`: the outcome was inactive.
